# Measured values published in PubChem BioAssay (Tox21).
# Several values for one entry are separate records, joined by “and”; a condition that tells them apart may be missing. Identical values can stand only once. Records with an inconclusive call do not appear. A number with no mark means an inactive call. Activity calls are given as the source filed them. Calls follow the shape of the dose curve; as a rule, active = well fitted cell-killing curve with a large enough effect in the repeat runs; inconclusive = weak or mixed curves, or effect the other way; inactive = flat fitted curve, though single readings scatter.
# Assay: qHTS RealTime-Glo MT Cell Viability Assay in HEK293 cells - 32 hour (AID 1224868); also: nearly all actives have a fitted effect of over 50% in size; as to activity change, negative = cytotoxic: top concentration of the series differs between compounds
# Conditions: RealTime-Glo luminescence; series mostly up to 76.8 µM; activity change, negative = cytotoxic: at the top concentration
# From the text: National Center for Advancing Translational Sciences [NCATS]
# NIH Chemical Genomics Center [NCGC]
# U.S. Environmental Protection Agency [EPA]
# National Institutes of Environmental Health Sciences [NIEHS]
# National Toxicology Program [NTP]
# U.S. Food and Drug Administration [FDA]
# Measure of cell viability is critical in the cell-base assay. Analysis of cell viability is necessary for the characterization of cell responses to cytotoxic drugs and environmental stress. A RealTime-Glo MT Cell Viability Assay to monitor cell viability in real time of continues cell culture during 40 hours of compound treatment was used to screen Tox21 10K library compounds in Hek293 cells. The RealTime-Glo MT Cell Viability Assay is a nonlytic, homogeneous, bioluminescent method to measure cell viability in real time using a simple, plate-based method. The assay involves adding NanoLuc luciferase and a cell-permeant prosubstrate to cells in culture. Viable cells reduce the proprietary prosubstrate to generate a substrate for NanoLuc luciferase. This substrate diffuses from cells into the surrounding culture medium, where it is rapidly used by the NanoLuc Enzyme to produce a luminescent signal. The signal correlates with the number of viable cells, making the assay well suited for cytotoxicity studies.
# Tox21 Assay Protocol Summary:
# The mixture of Hek293 cell suspension and reagents were dispensed at 600cells/6 ul/well in 1536-well tissue culture treated black solid bottom plates using a Multidrop dispenser. After the assay plates were incubated at a 37 C/5% CO2 incubator for 5 hours, 23 nL of compounds dissolved in DMSO, positive and negative controls was transferred to the assay plate by a pintool work station. The plates were incubated at 37 C for 40 hours. The luminescence intensity were measured at 0h, 8h, 16h, 24h, 32h and 40h time points using ViewLux plate reader during compound treatment.
# % is scaled to controls: 0 for no effect and ±100 for the full control effect; potency is read from the fitted curve at half-maximal effect.
SMILES,Potency,"activity change, negative = cytotoxic"
CCCCCCCCCCCCCC[N+](C)(C)C,9.44 µM (active) and 12.3 µM (active) and 2.13 µM (active),–
COC1=C(OC)C(=O)C(CCCCCCCCCCO)=C(C)C1=O,5.35 µM (active),–
CC(=O)Oc1cc2c(s1)CCN(C(C(=O)C1CC1)c1ccccc1F)C2 (stereo not given),–,-6.08% [at 35.3 µM]
CCCCCCCCCCOC(=O)c1ccccc1C(=O)OCCCCCCCC,–,0.668%
Cc1cc(-n2nc3ccc(Cl)cc3n2)c(O)c(C(C)(C)C)c1,–,-6.06% [at 35.3 µM]
OC1CCC(C2CCCCC2)CC1 (stereo not given),–,-6.38%
CN(C)c1ccc(C(=C2C=CC(=[N+](C)C)C=C2)c2ccc(N(C)C)cc2)cc1,2.74 µM (active) and 6.92 µM (active) and 2.39 µM (active),–
O=C(Nc1ccc2c(O)c(N=Nc3ccc(N=Nc4ccc(S(=O)(=O)O)cc4)cc3)c(S(=O)(=O)O)cc2c1)c1ccccc1,–,-18.2%
CCCCNS(=O)(=O)c1ccc(C)cc1,–,-21.6%
O=c1c(O)c(-c2ccc(O)cc2O)oc2cc(O)cc(O)c12,–,1.07%
CC(C)(C)NSc1nc2ccccc2s1,–,7.4%
S=c1nccc[nH]1,–,10.7%
Cc1cccc(C(=O)O)c1O,–,-2.63% [at 35.3 µM]
CC/C=C\CCCCCO,–,8.2%
COc1cccc2c1C(=O)c1c(O)c3c(c(O)c1C2=O)C[C@@](O)(C(C)=O)C[C@@H]3O[C@H]1C[C@H](N)[C@H](O)[C@H](C)O1,69.6 nM (active) and 3.4 nM (active),–
Cl[Si](Cl)(c1ccccc1)c1ccccc1,–,-3.09%
CC(C)OC(=O)C(O)(CC(=O)O)CC(=O)O,–,1.83%
CCCCCCCCCCCCCCCC[N+](C)(C)CC,4.91 µM (active) and 4.77 µM (active),–
Cc1c(C)c2c(c(C)c1O)CC[C@@](C)(CCC[C@H](C)CCC[C@H](C)CCCC(C)C)O2,–,-12.8%
ClCCl,–,5.97%

SMILES,Potency,"activity change, negative = cytotoxic"
COc1c(C)c2c(c(O)c1C/C=C(\C)CCC(=O)OCCN1CCOCC1)C(=O)OC2,–,-23.4% [at 35.3 µM]
COc1ccc2cc1Oc1ccc(cc1)C[C@H]1c3c(cc4c(c3Oc3cc5c(cc3OC)CCN(C)[C@@H]5C2)OCO4)CCN1C,5.35 µM (active),–
CCN(CC)c1ccc2c(-c3ccc(S(=O)(=O)O)cc3S(=O)(=O)[O-])c3ccc(=[N+](CC)CC)cc-3oc2c1,–,-17.6%
CCC(CC)(CC(=O)Nc1cccc(/C=C/c2nc(C3CCC3)cs2)c1)C(=O)O,–,-15.5% [at 35.3 µM]
C=Cc1cccc(C)c1,inactive,–
OCC(F)(F)F,–,17.8%
CNc1ccc([N+](=O)[O-])cc1,–,-11.7%
O=[N+]([O-])c1cccc(C(F)(F)F)c1,–,8.39%
C=C(C)C(=O)OCCCCCCCCCC,–,13.6%
O=C(O)O,–,0.187% [at 6.97 µM]
CC(C(=O)O)c1ccc2c(c1)[nH]c1ccc(Cl)cc12 (stereo not given),–,1.58% [at 35.3 µM]
CCCCC(CC)CN1CN(CC(CC)CCCC)CC(C)(N)C1 (stereo not given),8.49 µM (active),–
C=CC(=O)Nc1cc2c(Nc3ccc(F)c(Cl)c3)ncnc2cc1OCCCN1CCOCC1,9.52 µM (active),–
Cc1ccc(C)cc1,–,1.98%
O=C(O)c1cccc(C(F)(F)F)c1,–,-0.171%
CCCCC/C=C\C/C=C\CCCCCCCC(=O)O,inactive,–
CCC(C)[O-].CCC(C)[O-].CCOC(=O)/C=C(/C)[O-].[Al+3],–,5.12%
CCCCCC/C=C\CCCCCCCC(=O)O,–,-0.986%
CC(CCc1ccccc1)NCC(O)c1ccc(O)c(C(N)=O)c1 (stereo not given),–,0.812%
O=C(O)c1ccc2cc(C(=O)O)ccc2c1,–,6.33%
